Screening results: PubChem BioAssay, several laboratories
UGM FP inh = blocks M. tuberculosis UGM enzyme | purified UGM, fluorescence polarization probe displacement | inhibition, % at 10 µM | 0.06% of 320,000 active | P9WIQ1; in the data active = inhibition above about 10%, passing the limit was not always enough; inconclusive = no clear call, values can overlap the other calls
CCHF vOTU inh-1 = CCHFV vOTU protease inhibition; Pep-AMC fluorescence; inhibition, % at 11.5 µM; 0.55% of 370,000 active; in the data active = inhibition above about 30%
RecA splice inh = inhibitors of M. tuberculosis RecA intein splicing | P9WHJ3 | cell-free RecA intein splicing, fluorescence | inhibition, % (concentration not given with the values) | 0.75% of 290,000 active | AID 2221; in the data active = inhibition above about 30%; inconclusive = no clear call, values can overlap the other calls
Mtb bLac sens = beta-lactam sensitization of Mtb H37Rv; inhibition, % at 25 µM; M. tuberculosis H37Rv growth with meropenem, percent inhibition; 0.27% of 330,000 active; AID 434955; call rule not given here;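 note: growth measured after seven days incubation then overnight dye step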
Rv3671c protease = inhibitors of M. tuberculosis serine protease Rv3671c; P9WHR9; inhibition, % at 5.96 µM; 0.048% of 320,000 active; AID 2606;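 note: extracellular domain of Rv3671c used as enzyme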
Target sequence (P9WHR9 whole entry, looked up, the tested form may be a part): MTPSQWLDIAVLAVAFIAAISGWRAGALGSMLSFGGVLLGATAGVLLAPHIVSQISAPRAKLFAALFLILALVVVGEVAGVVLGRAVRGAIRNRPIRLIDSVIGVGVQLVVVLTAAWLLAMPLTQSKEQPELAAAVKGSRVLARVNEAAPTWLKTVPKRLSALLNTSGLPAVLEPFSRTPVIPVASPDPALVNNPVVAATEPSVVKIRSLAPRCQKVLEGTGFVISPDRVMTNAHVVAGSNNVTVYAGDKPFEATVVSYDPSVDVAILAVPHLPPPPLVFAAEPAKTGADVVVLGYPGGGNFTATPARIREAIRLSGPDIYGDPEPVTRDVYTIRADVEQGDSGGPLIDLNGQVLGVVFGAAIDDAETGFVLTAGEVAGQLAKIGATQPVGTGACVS
GFP chromo cs = counter-screen GFP chromophore formation inhibition. shares compounds with RecA splice inh. cell-free GFP chromophore formation, fluorescence. EC50, µM. 83% of 2,100 active. AID 434968; call rule not given here
Rv3671c confirm = Rv3671c protease inhibition, confirmation. 40% of 140 active. AID 2761. inhibition, % at 5.96 µM. shares compounds with Rv3671c protease
CCHF vOTU inh-2 = confirmation of CCHF virus vOTU protease inhibitors | shares compounds with CCHF vOTU inh-1 | Recombinant CCHFV vOTU, Pep-AMC fluorescence | inhibition, % at 11.5 µM | 17% of 1,900 active | AID 686976; in the data active = inhibition above about 30%
Large screens that a line does not name were inactive (follow-up assays come after a bar, where shown). The list is not random: actives were taken first. Their share in the collection is about 1.2%. Cut-off read from the data, not from the text of the source, unless noted: active = inhibition above about 38%; inactive = the rest.

COc1ccc(CNS(=O)(=O)/C=C/c2ccccc2CNC(=O)OC(C)(C)C)cc1	none (no result: UGM FP inh, RecA splice inh, Mtb bLac sens, Rv3671c protease)
CN(C)CC(=O)N[C@H]1C[C@@H]2O[C@@H](CO)CC[C@@H]2O[C@@H]1CCc1ccc(C2=CCCCC2)cc1	none (no result: UGM FP inh, RecA splice inh, Mtb bLac sens, Rv3671c protease)
O=C1C(Nc2cccc(O)c2)=C(N2CCCCC2)C(=O)c2ccccc21	CCHF vOTU inh-1 88.5, RecA splice inh 79.5 | GFP chromo cs 3.03 | CCHF vOTU inh-2 92.5
COC(=O)[C@]12C[C@H](CC(=O)NCc3ccccc3)C(=O)N(Cc3cccc4ccccc34)C1=C[C@H](COCc1ccccc1)O[C@@H]2C	none (no result: UGM FP inh, RecA splice inh, Mtb bLac sens, Rv3671c protease)
CC(C)N1Cc2nnn(Cc3ccccc3)c2-c2cc(N3CCCC3)ccc2S1(=O)=O	none (no result: UGM FP inh, RecA splice inh, Mtb bLac sens, Rv3671c protease)
Cc1nc2c(=O)n(C)c(=O)nc-2n(C)n1	CCHF vOTU inh-1 101.5, RecA splice inh 98.3 | GFP chromo cs 0.117 | CCHF vOTU inh-2 98.7
Nc1ccc(O)c2c1C(=O)c1ccccc1C2=O	RecA splice inh 41.6, Rv3671c protease 56.2 | Rv3671c confirm 38.2
CCCN1CCS(=O)(=O)N(Cc2cn(Cc3ccc(F)cc3)nn2)C(C(=O)OC)C1 (stereo unspecified)	none (no result: UGM FP inh, RecA splice inh, Mtb bLac sens, Rv3671c protease)
CCOc1cc(C(N)=O)cc(Br)c1OC	none
COCc1[nH]nc2c1C(c1ccccc1Cl)C(C#N)=C(N)O2 (stereo unspecified)	none
COC(=O)C1CN(Cc2cn(CCC3OCCO3)nn2)CCS(=O)(=O)N1Cc1ccc(OC)cc1 (stereo unspecified)	none (no result: UGM FP inh, RecA splice inh, Mtb bLac sens, Rv3671c protease)
Cc1cc(O)ccc1N=Cc1c(C(F)(F)F)[nH][nH]c1=O	Rv3671c protease 98.7 | Rv3671c confirm inactive
CCOC(=O)c1csc(NC(=O)C2CCCN(S(=O)(=O)c3ccccc3[N+](=O)[O-])C2)n1 (stereo unspecified)	none (no result: UGM FP inh, RecA splice inh, Mtb bLac sens, Rv3671c protease)
Cc1ccc2nc(N3CCN(c4cccc(C)c4C)CC3)c3nnnn3c2c1	none
CN(C(=O)C1CCN(c2cncnc2)CC1)C1CCCCC1	none (no result: UGM FP inh, RecA splice inh, Mtb bLac sens, Rv3671c protease)
C=CCN(C)CC#Cc1ccccc1C	none (no result: UGM FP inh, RecA splice inh, Mtb bLac sens, Rv3671c protease)
COC(=O)c1ccccc1-c1ccc(C(c2c(C)[nH][nH]c2=O)c2c(C)[nH][nH]c2=O)o1	CCHF vOTU inh-1 43.3, RecA splice inh 95.5 | GFP chromo cs 0.449 | CCHF vOTU inh-2 inactive
CCN(c1ccccc1)S(=O)(=O)c1ccc(N2CCN(c3ccc(OC)cc3)CC2)nc1	Rv3671c protease 101.6 (no result: RecA splice inh) | Rv3671c confirm inactive
O=C(/C=C/c1ccc(O)cc1)c1ccc(NC2=C(N3CCCCC3)C(=O)c3ccccc3C2=O)cc1	CCHF vOTU inh-1 84.4, RecA splice inh 56.8 | GFP chromo cs 6.07 | CCHF vOTU inh-2 59.9
O=C1C(=O)c2ccccc2-c2ccccc21	CCHF vOTU inh-1 113.9, RecA splice inh 53.5 | GFP chromo cs 6.94 | CCHF vOTU inh-2 96.2
COc1ccc(-c2cc(=O)[nH][nH]2)cc1OC	CCHF vOTU inh-1 60.1, RecA splice inh 98.7 | GFP chromo cs 0.967 | CCHF vOTU inh-2 inactive
N#CCN(CC#N)C(=O)C1c2ccccc2Oc2ccccc21	Rv3671c protease 103.8 | Rv3671c confirm inactive
C=CCn1cc(/C=N/Nc2nc3ccccc3[nH]2)c2ccccc21	Rv3671c protease 40.0 | Rv3671c confirm 68.2
CN(CCOC(=O)c1cccs1)C1CN(Cc2cn(Cc3ccccc3Cl)nn2)S(=O)(=O)C1 (stereo unspecified)	none (no result: UGM FP inh, RecA splice inh, Mtb bLac sens, Rv3671c protease)
O=C(C(=O)N1CCC(CNS(=O)(=O)c2ccc(C(F)(F)F)cc2)CC1)c1cc2ccccc2o1	none (no result: UGM FP inh, RecA splice inh, Mtb bLac sens, Rv3671c protease)
Fc1ccc(CNc2nc(-c3ccccc3)nc3ccccc23)cc1	none (no result: UGM FP inh, Mtb bLac sens, Rv3671c protease)
CCOC(=O)c1sc(N(Cc2ccccc2)C(=O)COC(=O)c2ccccc2O)nc1C	none
O=S(=O)(CC1NCc2cc(F)ccc21)NCc1ccccc1 (stereo unspecified)	none (no result: UGM FP inh, RecA splice inh, Mtb bLac sens, Rv3671c protease)
CC(C)CNC(=O)COC(=O)c1ccc(Cl)c(S(N)(=O)=O)c1	none
Cc1ccc(NC2=C(N3CCCCC3)C(=O)c3ccccc3C2=O)cc1	CCHF vOTU inh-1 96.3, RecA splice inh 67.4 | GFP chromo cs 9.52 | CCHF vOTU inh-2 84.5
O=c1cc[nH]c2c1ccc1c(=O)cc[nH]c12	Rv3671c protease 50.2 | Rv3671c confirm inactive
C=CCNC1=C(Cl)C(=O)c2ccccc2C1=O	CCHF vOTU inh-1 67.5, RecA splice inh 34.5, Mtb bLac sens inconclusive | GFP chromo cs 18.6 | CCHF vOTU inh-2 59.2
COc1ccc(N/C=C2\CCc3ccccc3C2=O)cc1	CCHF vOTU inh-1 33.7, RecA splice inh 70.7 | GFP chromo cs 19.4 | CCHF vOTU inh-2 inactive
CN1N=C(C(F)(F)F)CC1=O	none
CCN(C[C@H]1[C@@H](c2ccc(C3=CCCC3)cc2)[C@H](CO)N1c1nc(C)c(C)s1)S(=O)(=O)c1ccccc1[N+](=O)[O-]	none (no result: UGM FP inh, RecA splice inh, Mtb bLac sens, Rv3671c protease)
CNC1=C(N(C(C)=O)c2ccc(Br)cc2)C(=O)c2ccccc2C1=O	CCHF vOTU inh-1 93.5, RecA splice inh 72.9 | GFP chromo cs 13 | CCHF vOTU inh-2 72.5
CN1CCN(c2ccc([N+](=O)[O-])c3no[n+]([O-])c23)CC1	CCHF vOTU inh-1 34.9, RecA splice inh 86.0 | GFP chromo cs inactive | CCHF vOTU inh-2 inactive
COC(=O)[C@]12C[C@H](CC(=O)NCc3ccc(C)o3)C(=O)N(CCc3ccc(OC)c(OC)c3)C1=C[C@H](C(C)C)O[C@@H]2C1CC1	none (no result: UGM FP inh, RecA splice inh, Mtb bLac sens, Rv3671c protease)
COC(=O)c1cccc(-c2ccc(C(c3c(C)[nH][nH]c3=O)c3c(C)[nH][nH]c3=O)o2)c1	CCHF vOTU inh-1 57.4, RecA splice inh 100.3 | GFP chromo cs 0.536 | CCHF vOTU inh-2 inactive
CCCCNC(=O)COC(=O)c1ccc(Cl)c(S(N)(=O)=O)c1	Rv3671c protease 43.4 (no result: RecA splice inh) | Rv3671c confirm inactive
COc1ccc(OC)c(CN2C(=O)CSCCC2(C)c2nnnn2C2CCCC2)c1 (stereo unspecified)	none (no result: UGM FP inh, RecA splice inh, Mtb bLac sens, Rv3671c protease)
O=C1C(Cl)=C(NCc2cccnc2)C(=O)c2ccccc21	CCHF vOTU inh-1 70.0, RecA splice inh 75.8 | GFP chromo cs 9.41 | CCHF vOTU inh-2 62.0
CCOc1ccc(Oc2c(Cl)cnn(Cc3cccc4ccccc34)c2=O)cc1	none (no result: UGM FP inh, RecA splice inh, Mtb bLac sens, Rv3671c protease)
CS(=O)(=O)N1CCC[C@]2(CC[C@H](CCC#N)O2)C1	none (no result: UGM FP inh, RecA splice inh, Mtb bLac sens, Rv3671c protease)
CCn1c(COc2ccc(Cl)cc2)nnc1SCc1ccc(C#N)cc1	none
O=C(O)C1C2C=CC(C2)C1C(=O)NCc1cccnc1 (stereo unspecified)	Rv3671c protease 77.0 | Rv3671c confirm inactive
CCC(=O)N(C1=C(NC)C(=O)c2ccccc2C1=O)C(C)C	CCHF vOTU inh-1 46.5, RecA splice inh 45.0 | GFP chromo cs 38.7 | CCHF vOTU inh-2 inactive
N#C/C(=C\c1ccncc1)c1nc2ccccc2[nH]1	none (no result: UGM FP inh, Mtb bLac sens, Rv3671c protease)
C=CCNC(=S)N1CCN(C2CCCCC2)CC1	Rv3671c protease 40.4 | Rv3671c confirm inactive
CCC(=O)Nc1ccc(C(=O)Cn2ncc(Cl)c(Cl)c2=O)cc1	none
Cc1ccc(C(=O)NC2(O)C(=O)c3ccccc3C2=O)cc1C	CCHF vOTU inh-1 49.2, RecA splice inh 68.2 | GFP chromo cs 12.1 | CCHF vOTU inh-2 inactive
COc1cccc(CSc2nc3ccncc3[nH]2)c1	Rv3671c protease 182.6 | Rv3671c confirm inactive
O=S(=O)(c1ccc(Cl)cc1)c1cnc2ccccc2n1	none
NC1=C(Br)C(=O)c2ccccc2C1=O	CCHF vOTU inh-1 90.6, RecA splice inh 89.6 | GFP chromo cs 5.38 | CCHF vOTU inh-2 98.6
O=C(O)CSc1cc(NS(=O)(=O)c2ccc(Br)cc2)c2ccccc2c1O	CCHF vOTU inh-1 114.2, RecA splice inh 96.9 | GFP chromo cs 0.68 | CCHF vOTU inh-2 104.0
